From the supplement of paper PMC6522484 come the findings set out here.

Test [1] deals with DLD1. The experiment in a line: cell viability (CellTiter-Glo) relative to plate median (fraction of plate median); higher = more viable cells. The settings on record: 5 µM; treatment time 24 h; reporter: 7TFP. The procedure, abridged: (§1)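 Two independent replicates were averaged for each reported value. Library compounds were applied at a final 5 µM for 24 h to colorectal cancer cell lines stably expressing lentiviral TCF/Wnt firefly luciferase reporters. Firefly luciferase or CellTiterGlo luminescence from each well was normalised to the plate median.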
On the technique in general: In ATP-based viability assays light output follows the ATP content of the culture.

The subject of the next test is HCT116. Described as above. The settings on record: 5 µM; treatment time 24 h; reporter: TCF4/Wnt. The procedure, abridged: as §1
Test [2] relates to SW480. The test is described as above. The settings on record: 5 µM; treatment time 24 h; reporter: 7TFP. An outline of the steps:
as §1

Test [3] concerns DLD1. The experiment in a line: TCF/Wnt firefly luciferase reporter signal relative to plate median (fraction of plate median); higher = higher Wnt reporter signal. The settings on record: 5 µM; treatment time 24 h; reporter: 7TFP. The procedure, abridged:
as §1
(A reporter such as luciferase makes a cellular process visible.)

Test [4] has as its system SW480. The description is as above. The settings on record: 5 µM; treatment time 24 h; reporter: 7TFP. The procedure, abridged: as §1

± gives the standard deviation of the averaged measurements.

Consider `CC(C)CCC[C@@H](C)[C@H]1CC[C@H]2[C@@H]3C(=O)C=C4C[C@@H](O)CC[C@]4(C)[C@H]3CC[C@]12C`, for which the cell viability was 1.1 ± 0.092 in the test with DLD1 [1], 0.99 in the test with HCT116 and 1.04 ± 0.1 in the test with SW480 [2]. In addition, the entries for the “TCF/Wnt firefly luciferase reporter signal” value with DLD1 [3] and with SW480 [4] were 0.959 ± 0.018 and 1.01 ± 0.027, respectively.
In the same order, the values of `COc1ccc(-c2cc(=O)c3c(O)c(OC)c(O[C@@H]4O[C@H](CO[C@@H]5O[C@@H](C)[C@H](O)[C@@H](O)[C@H]5O)[C@@H](O)[C@H](O)[C@H]4O)cc3o2)cc1` are 0.933 ± 0.087, 0.951 ± 0.056, 0.897 ± 0.056, 1.07 ± 0.035 and 1.08 ± 0.021.
In the same order, the values of `Nc1nc2c(ncn2[C@@H]2O[C@H](CO)[C@@H](O)[C@H]2O)c(=O)[nH]1` [Guanosin] are 0.915 ± 0.033, 0.934 ± 0.044, 0.903 ± 0.023, 0.927 ± 0.019 and 0.88 ± 0.014.
In the same order, the values of `COc1ccc(-c2oc3ccccc3c(=O)c2O)cc1OC` are 0.969 ± 0.087, 0.912 ± 0.024, 1.05, 0.923 ± 0.0099 and 1.18 ± 0.028.
In the case of `COC1=CC(=O)C[C@@H](C)[C@]12Oc1c(Cl)c(OC)cc(OC)c1C2=O`, the cell viability was determined as 0.937 ± 0.055 with DLD1 [1], 1.02 ± 0.057 in the test with HCT116 and 0.865 ± 0.038 in the test with SW480 [2]. Also, the “TCF/Wnt firefly luciferase reporter signal” value with DLD1 [3] stood at 0.929 ± 0.094; in the test with SW480 [4], 0.89 ± 0.17.
In the same order, the values of `CC(C)[C@H](NC(=O)[C@H](Cc1ccc(O)cc1)NC(=O)[C@@H](NC(=O)C(F)(F)F)C(C)C)C(=O)O` are 0.957 ± 0.028, 0.94 ± 0.021, 0.969 ± 0.025, 0.842 ± 0.12 and 0.845 ± 0.035.
In the same order, the values of `C=C(CC[C@@H](C(=O)O)[C@H]1CC[C@@]2(C)C3=C(CC[C@]12C)[C@@]1(C)CC[C@H](O)C(C)(C)[C@@H]1CC3)C(C)C` [Eburicoic acid] are 0.994 ± 0.052, 0.923 ± 0.15, 1.01 ± 0.03, 0.878 ± 0.023 and 0.983 ± 0.013.
In the same order, the values of `COc1ccc(/C=C/C(=O)c2ccc(O)cc2O)cc1` are 0.938 ± 0.088, 0.947 ± 0.065, 1.035 ± 0.0071, 1.085 ± 0.0071 and 0.794 ± 0.054.
Consider `COc1ccccc1OCC(O)CN1CCN(CC(=O)Nc2c(C)cccc2C)CC1` (stereo not given), for which the cell viability in the test with DLD1 [1] stood at 0.977 ± 0.018; in the test with HCT116, 0.927 ± 0.018; in the test with SW480 [2] it was 0.944 ± 0.013. The “TCF/Wnt firefly luciferase reporter signal” value was found to be 1.04 ± 0.028 in the test with DLD1 [3] and 0.881 ± 0.0092 in the test with SW480 [4].
In the same order, the values of `CC(=O)OC1CCC2(C)C3=C(CC[C@H]2C1(C)C)[C@@]1(C)CC[C@@H]([C@@H](C)CCC=C(C)C)[C@]1(C)CC3` (stereo not given in full) are 1.04 ± 0.097, 1 ± 0.064, 0.961 ± 0.0014, 1.06 ± 0.17 and 1.11 ± 0.014.
In the same order, the values of `CC(=O)O[C@@H]1CC2C(C)(CC[C@H](O)C2(C)C)C2CC[C@]3(C)C(=CC(=O)O[C@H]3c3ccoc3)C21C` (stereo partly drawn) [3beta-HYDROXYDEOXODIHYDRODEOXYGEDUNIN] are 1 ± 0.028, 0.963 ± 0.081, 1.02 ± 0.028, 1.15 ± 0.12 and 1.12 ± 0.014.
In the same order, the values of `O=C1C=C(O)C(=O)c2ccccc21` are 1.025 ± 0.0071, 1.06 ± 0.035, 1.02 ± 0.047, 0.947 ± 0.09 and 0.985 ± 0.11.
For `CN(C)CCC=C1c2ccccc2CCc2ccccc21`, the cell viability came to 0.958 ± 0.036 in the test with DLD1 [1], 0.997 ± 0.047 in the test with HCT116 and 0.989 ± 0.016 in the test on SW480 [2]. Moreover, the “TCF/Wnt firefly luciferase reporter signal” value in the test with DLD1 [3] came to 0.952 ± 0.061; with SW480 [4], 0.963 ± 0.046.
In the same order, the values of `CCCC(=O)NCCc1ccccc1` [N-(2-Phenyl)ethylbutyramide] are 1.07 ± 0.11, 1.08 ± 0.15, 1.06 ± 0.071, 1.07 ± 0.14 and 0.9865 ± 0.00071.
